Compound activity: PubChem BioAssay, National Center for Advancing Translational Sciences (NCATS)
A549 viability – counter-screen for Nrf2 inhibitors: cytotoxicity in A549 cells; A549 ARE-Fluc cells, CellTiter-Fluor viability, 18-24 h; Potency, µM (top dose mostly 46 µM), most hits filed as inhibitors; 0.16% of 390,000 active; AID 504648
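A549 ARE-Fluc cells in 5% FBS OPTI-MEM, 5000 cells/well, rested 2 h then exposed to compounds in concentration-response for 18-24 h at 37 °C. Viability by CellTiter-Fluor fluorescence (Ex 405/Em 525) after 30 min; luciferase luminescence (BugLite, 15 min, RT) read afterwards.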
ATXN2 expr inh – inhibitors of ATXN2 expression; HEK-293 ATXN2-luciferase reporter, luminescence, 24 h; Potency, µM (titrated, usually from 57 µM), usual class: inhibitors; 0.72% of 360,000 active; AID 1745845; note: nearly all actives have a fitted effect of over 55% in size
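ATXN2-luciferase reporter cells (luciferase flanked by upstream and downstream ATXN2 gene portions) were treated 24 h at 37 °C with compounds at up to 57 uM. SteadyGlo luminescence gave expression; GF-AFC fluorescence gave viability.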
Nrf2 ARE act – Nrf2 pathway activation; AREc32 ARE-luciferase reporter (MCF7-derived line), luminescence, 24 h; Potency, µM (top dose mostly 46.1 µM), usual class: activators; 0.31% of 410,000 active; note: nearly all actives have a fitted effect of over 65% in size
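For detection, Steady-Glo was added and plates sat 30 min at RT; before that, AREc32_Fluc cells grown overnight in OPTI-MEM/5% FBS had been treated with 23 nL compound for 24 hr at 37 deg C.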
Nrf2 inh – blocks Nrf2 signaling; A549 ARE-Fluc reporter, luciferase luminescence, 18-24 h; AID 504444; Potency, µM (doses to about 46 µM), most hits filed as inhibitors; 2.1% of 360,000 active; note: nearly all actives have a fitted effect of over 60% in size
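Nrf2 function is reported as luminescence of an ARE-controlled luciferase in A549 cells. Compounds were tested at several concentrations, and a CellTiter-Fluor read on the same wells flagged cytotoxicity.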
S2 tox – reduces viability in counter-screen for ATXN expression inhibitors. S2 cells (HEK-293 line with an ATXN2-luciferase reporter) viability, CellTiter-Fluor protease fluorescence, 24 h. Potency, µM (top dose mostly 56.7 µM), hits mostly cytotoxic. 0.49% of 400,000 active; note: nearly all actives have a fitted effect of over 40% in size
Large screens that a line does not name were inactive; ! = not confirmed by another sample. Rows were chosen to be rich in hits. Some 2.9% of all compounds tested hit in one or more screens of this group. Calls come from the whole dose curve; as a rule, active = well fitted curve in the direction sought with a large enough effect; inconclusive = small, poorly fitted or top-dose-only effect, or another doubt; inactive = no such curve, though single readings can be large; an effect the other way counts as inactive or inconclusive.

COc1ccc(N2CCN(C(=O)c3cn(C4CCCCC4)c(=O)c4c3c3ccccc3n4C)CC2)cc1	Nrf2 inh inconclusive, S2 tox 11µM
COc1cc(NC(=O)CN2C(=O)CN(C)C2=O)c(C)cc1[N+](=O)[O-]	none
NC1=N[C@H]2[C@H](CS[C@H]2CCCCC(=O)O)N1	none (no result: A549 viability, Nrf2 ARE act, Nrf2 inh, S2 tox)
CCCC(=O)NC(c1ccccc1)c1ccc2cccnc2c1O (stereo unspecified)	ATXN2 expr inh 14µM, Nrf2 inh inconclusive
Cc1ccc2c(c1)c(=O)c(C(=O)c1ccc3c(c1)OCO3)cn2Cc1ccc(Cl)cc1	Nrf2 inh 23.1µM
Cc1ccc2cc(CNCc3cccc4ccccc34)c(N3CCC(O)CC3)nc2c1	none (no result: A549 viability, ATXN2 expr inh, Nrf2 ARE act, Nrf2 inh)
COc1ccc(C(=O)c2cn(Cc3ccc(F)cc3)c3ccc(C)cc3c2=O)cc1	A549 viability inconclusive, ATXN2 expr inh inconclusive, Nrf2 inh inconclusive, S2 tox 17.8µM
CCN1C(=O)/C(=C\c2ccco2)C(C(=O)OC)=C1C	Nrf2 ARE act 10µM
CCOc1ccc(C(=O)N2CCC(c3nc(-c4ccc(S(=O)(=O)N5CCCC5)cc4)no3)CC2)cc1	Nrf2 inh 13µM (no result: ATXN2 expr inh, S2 tox)
Cc1cccc2sc(NC(=O)C3CC3)nc12	Nrf2 ARE act inconclusive, Nrf2 inh inconclusive
COc1ccc([N+](=O)[O-])cc1NC(=O)CSc1ccc2ccccc2c1	Nrf2 ARE act inconclusive, Nrf2 inh 18.4µM
Cc1n[nH]c(=S)n1/N=C/c1ccc(-c2ccccc2[N+](=O)[O-])o1	A549 viability inconclusive, Nrf2 ARE act 10µM (no result: Nrf2 inh)
COc1ccc(C2Nc3ccccc3C(=O)N2Cc2ccccc2)cc1COc1cccc(C(F)(F)F)c1 (stereo unspecified)	none (no result: ATXN2 expr inh, Nrf2 ARE act, S2 tox)
Clc1ccccc1-c1ncc(-c2ccccc2)o1	Nrf2 ARE act 10µM, Nrf2 inh inconclusive, S2 tox inconclusive (no result: ATXN2 expr inh)
COc1cccc(NC(=O)/C(C#N)=C/c2c(C)n(Cc3ccccc3)c3ccccc23)c1	Nrf2 inh 12µM, S2 tox inconclusive
O=C(CNc1ccc2ccccc2c1)N/N=C/c1ccc([N+](=O)[O-])o1	S2 tox inconclusive
COC(=O)c1cc(Cl)ccc1NS(=O)(=O)C(F)(F)F	none (no result: A549 viability, Nrf2 ARE act, Nrf2 inh)
Cc1cccc(Nc2cc(C)nc3ccccc23)c1	A549 viability inconclusive, Nrf2 inh inconclusive
O=C(c1ccccc1)c1ccc2nc(-c3ccc(NC(=O)c4ccccc4Br)cc3)[nH]c2c1	Nrf2 inh inconclusive, S2 tox inconclusive
COC(=O)C1=C(C)N(Cc2ccccc2)C(=O)N[C@H]1c1cccc(C(F)(F)F)c1	Nrf2 inh inconclusive
CCOc1ccc(C(=O)c2cn(Cc3ccc(Cl)cc3)c3cc(OC)c(OC)cc3c2=O)cc1	A549 viability 14.6µM, Nrf2 inh inconclusive, S2 tox 15.8µM
Cc1ccc(-c2cn3nc(C)c(C)nc3n2)cc1	A549 viability inconclusive, ATXN2 expr inh 6.31µM, Nrf2 inh inconclusive (no result: S2 tox)
Cc1cccc(OCCN2CSC(=S)N(C)C2)c1	none
Cc1noc(C)c1S(=O)(=O)N1CCC(C(=O)N2CCN(c3cccc(C(F)(F)F)c3)CC2)CC1	Nrf2 inh 18.4µM
CCOc1ccc(C(=O)n2cnnc2N)cc1	Nrf2 inh 13µM
Cc1ccnc(OC(C(=O)O)C(OCCc2ccccc2)(c2ccccc2)c2ccccc2)n1 (stereo unspecified)	Nrf2 inh inconclusive
CN(C)CCCN(C(=O)c1ccco1)c1nc2cc3c(cc2s1)OCO3	ATXN2 expr inh 14.1µM, Nrf2 inh inconclusive
Cc1ccc2oc(C(=O)N(Cc3sccc3C)C3CCS(=O)(=O)C3)c(C)c2c1 (stereo unspecified)	Nrf2 inh 23µM (no result: ATXN2 expr inh, S2 tox)
CCOc1ccc(CN2C(=O)c3ccccc3Sc3ccc(C(=O)NCc4ccco4)cc32)cc1	none
CCOc1ccccc1C(=O)NCC(c1ccc(N(C)C)cc1)N1CCc2ccccc21 (stereo unspecified)	none (no result: ATXN2 expr inh, Nrf2 inh, S2 tox)
O=c1[nH]c(=O)n([C@H]2C[C@H](O)[C@@H](CO)O2)cc1C(F)(F)F	ATXN2 expr inh 2µM!, Nrf2 inh inconclusive
CC(=O)Nc1ccc(NS(=O)(=O)c2cc([N+](=O)[O-])ccc2C)cc1	none
COc1ccc(C23CC4CC(CC(C4)C2)C3)cc1C(=O)NCCN(C)C	none (no result: ATXN2 expr inh, S2 tox)
Cc1ccccc1CN1CCc2nc(Nc3ccc4c(c3)OCCO4)ncc2C1	none (no result: Nrf2 inh)
Cc1ccc(NS(=O)(=O)c2ccc(C(=O)N3CCN(S(=O)(=O)c4ccccc4)CC3)cc2)cc1	Nrf2 inh 21µM, S2 tox inconclusive
COc1cc(C2Nc3ccccc3C(=O)N2Cc2ccccc2)ccc1OCc1ccc(NC(C)=O)cc1 (stereo unspecified)	none (no result: ATXN2 expr inh, Nrf2 ARE act, S2 tox)
Cc1cc(C)nc(OC(C(=O)O)C(OCCc2ccccc2)(c2ccccc2)c2ccccc2)n1 (stereo unspecified)	Nrf2 inh 13µM
COC(=O)c1cc(=O)n(CCc2ccc(OC)c(OC)c2)c(=Nc2ccc(F)c(Cl)c2)s1	A549 viability inconclusive, ATXN2 expr inh inconclusive, Nrf2 inh 23µM, S2 tox inconclusive
c1ccc(OCCCCn2cnc3ccccc32)cc1	Nrf2 inh 23.1µM
O=S(=O)(c1ccc(-c2csc(=Nc3ccc(F)cc3)n2CCCCCCO)cc1)N1CCCC1	A549 viability inconclusive, ATXN2 expr inh 32µM, Nrf2 inh 23µM, S2 tox inconclusive
COc1ccc(C(=O)c2[nH]c(N)c(C(=O)NCCc3c[nH]c4ccccc34)c2-c2ccccc2Br)cc1	ATXN2 expr inh inconclusive (no result: A549 viability, Nrf2 inh, S2 tox)
CNC[C@@H](CC1CCCCC1)NC[C@H](CC(C)C)NCCc1cccc(C(F)(F)F)c1	A549 viability inconclusive, ATXN2 expr inh 14µM, Nrf2 inh inconclusive (no result: S2 tox)
CCn1c(-c2ccccc2F)nc2cc(NC(C)=O)cc(C(=O)NCC3CCOCC3)c21	none (no result: A549 viability, ATXN2 expr inh, Nrf2 ARE act, Nrf2 inh)
CCOC(=O)c1cccc(NC(=O)c2cc3cc4cc(OC)ccc4nc3s2)c1	A549 viability inconclusive, Nrf2 inh 23.1µM
COc1ccc(Cn2cc(C(=O)c3ccc(Cl)cc3)c(=O)c3cc4c(cc32)OCO4)cc1	A549 viability inconclusive, ATXN2 expr inh inconclusive, Nrf2 inh inconclusive, S2 tox inconclusive
C#CCOCCOCCOCCNc1nc(N2CCN(C(=O)CCCCCCCCCCNC(=O)Cn3cc(C[C@@H](C)O)nn3)CC2)nc(N2CCN(C(=O)CCCCCCCCCCNC(=O)[C@H](CCCCN)n3cc(CCCC(=O)O)nn3)CC2)n1	none
CCS(=O)(=O)c1ccccc1C(=O)Nc1ccc(-c2nc3ccccc3s2)cc1	none (no result: ATXN2 expr inh, Nrf2 inh, S2 tox)
Oc1cccc2ccc(/C=C/c3c(F)cccc3Cl)nc12	Nrf2 ARE act 1µM
Cc1cc(C)c[n+](C(C)C(=O)c2ccc(-c3ccccc3)cc2)c1 (stereo unspecified)	ATXN2 expr inh inconclusive, Nrf2 inh 14.6µM, S2 tox inconclusive
Cc1c(CN(C)C(=O)CSc2nc(-c3ccco3)cc(C(F)(F)F)n2)cnn1C	Nrf2 inh 16µM
COCC1CCN(Cc2nc(-c3ccc4c(c3)OCO4)no2)C1 (stereo unspecified)	Nrf2 inh inconclusive, S2 tox inconclusive
Cc1ccc(C2(O)CCN(CCCC(=O)c3ccc(F)cc3)CC2)cc1	none (no result: A549 viability, ATXN2 expr inh, Nrf2 ARE act, Nrf2 inh)
COC(=O)CCCN1C(=O)c2cccc3cccc(c23)C1=O	Nrf2 ARE act 12.6µM
COc1ccccc1C1CN(CC(=O)N[C@H]2CCCCNC2=O)Cc2ccccc2O1 (stereo partly specified)	none (no result: A549 viability, ATXN2 expr inh, Nrf2 ARE act, Nrf2 inh)
